Test results: the supplement of paper PMC10849652
About 7,900 targets were measured; listed, in parts, are those with a hit and a random draw of the rest. About 0.6% of all pairs of compound and target were hits. A number with no mark means an inactive call.

compound: Cn1cncc1[C@@](N)(c1ccc(Cl)cc1)c1ccc2c(c1)c(-c1cccc(Cl)c1)cc(=O)n2C [tipifarnib]; test: log2 fold change, soluble protein after heating vs DMSO (PISA); higher = thermal stabilisation; K562 cells, 10 uM, 30 min; active = over 0.2 and 3.5 SD of the protein, either way, in both replicates (recomputed)
Summary of the method: (§1)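 Quantification of soluble protein used TMTpro 16plex LC-MS/MS, with channel sums equalised. Samples were the supernatant after 21,000xg for 90 min of pooled aliquots from K562 cells (2×10^6 cells/mL) treated with 10 μM compound for 30 min, heated for 3 min over 48°C-58°C, and extracted in PBS with 0.5% NP-40 at 4°C. Values, from duplicates, describe thermal stability against control samples on a log2 fold-change scale.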

Chain of UniProt Q99439 (Q99439 whole entry, looked up): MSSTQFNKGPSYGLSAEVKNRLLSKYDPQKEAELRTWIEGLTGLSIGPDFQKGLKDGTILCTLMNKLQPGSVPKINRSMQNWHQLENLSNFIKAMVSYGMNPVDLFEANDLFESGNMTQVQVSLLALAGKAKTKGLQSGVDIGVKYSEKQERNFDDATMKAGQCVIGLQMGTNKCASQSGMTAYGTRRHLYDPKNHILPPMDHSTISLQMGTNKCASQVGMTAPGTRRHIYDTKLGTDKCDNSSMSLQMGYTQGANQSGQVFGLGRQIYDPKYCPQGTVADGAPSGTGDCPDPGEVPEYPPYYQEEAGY
Chain of UniProt P86791 (P86791 whole entry, looked up): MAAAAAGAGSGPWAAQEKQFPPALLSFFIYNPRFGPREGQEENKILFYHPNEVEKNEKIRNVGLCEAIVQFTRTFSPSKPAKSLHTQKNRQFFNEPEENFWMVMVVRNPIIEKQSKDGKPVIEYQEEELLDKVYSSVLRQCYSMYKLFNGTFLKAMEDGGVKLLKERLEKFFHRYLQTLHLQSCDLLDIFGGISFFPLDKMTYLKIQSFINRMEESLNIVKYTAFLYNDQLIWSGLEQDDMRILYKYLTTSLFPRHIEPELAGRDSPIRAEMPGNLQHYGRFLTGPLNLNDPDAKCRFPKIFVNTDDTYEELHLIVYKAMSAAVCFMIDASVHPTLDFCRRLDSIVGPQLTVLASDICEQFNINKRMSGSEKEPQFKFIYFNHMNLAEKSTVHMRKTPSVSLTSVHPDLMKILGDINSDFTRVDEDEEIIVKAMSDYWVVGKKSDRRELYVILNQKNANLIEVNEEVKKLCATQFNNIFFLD
Chain of UniProt Q96KP4 (Q96KP4 whole entry, looked up): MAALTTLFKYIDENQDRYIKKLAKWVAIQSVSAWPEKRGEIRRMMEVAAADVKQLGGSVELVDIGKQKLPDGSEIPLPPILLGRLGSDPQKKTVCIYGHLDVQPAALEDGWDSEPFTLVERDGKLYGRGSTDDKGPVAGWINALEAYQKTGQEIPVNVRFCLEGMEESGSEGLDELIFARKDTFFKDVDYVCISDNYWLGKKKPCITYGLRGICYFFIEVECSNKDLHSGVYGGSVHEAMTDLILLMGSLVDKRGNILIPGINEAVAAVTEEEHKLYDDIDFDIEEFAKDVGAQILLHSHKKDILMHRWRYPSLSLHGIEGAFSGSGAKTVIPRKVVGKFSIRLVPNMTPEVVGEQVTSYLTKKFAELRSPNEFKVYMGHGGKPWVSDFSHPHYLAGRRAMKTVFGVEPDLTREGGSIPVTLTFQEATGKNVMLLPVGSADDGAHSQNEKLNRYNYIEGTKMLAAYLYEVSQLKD
Chain of UniProt Q10570 (Q10570 whole entry, looked up): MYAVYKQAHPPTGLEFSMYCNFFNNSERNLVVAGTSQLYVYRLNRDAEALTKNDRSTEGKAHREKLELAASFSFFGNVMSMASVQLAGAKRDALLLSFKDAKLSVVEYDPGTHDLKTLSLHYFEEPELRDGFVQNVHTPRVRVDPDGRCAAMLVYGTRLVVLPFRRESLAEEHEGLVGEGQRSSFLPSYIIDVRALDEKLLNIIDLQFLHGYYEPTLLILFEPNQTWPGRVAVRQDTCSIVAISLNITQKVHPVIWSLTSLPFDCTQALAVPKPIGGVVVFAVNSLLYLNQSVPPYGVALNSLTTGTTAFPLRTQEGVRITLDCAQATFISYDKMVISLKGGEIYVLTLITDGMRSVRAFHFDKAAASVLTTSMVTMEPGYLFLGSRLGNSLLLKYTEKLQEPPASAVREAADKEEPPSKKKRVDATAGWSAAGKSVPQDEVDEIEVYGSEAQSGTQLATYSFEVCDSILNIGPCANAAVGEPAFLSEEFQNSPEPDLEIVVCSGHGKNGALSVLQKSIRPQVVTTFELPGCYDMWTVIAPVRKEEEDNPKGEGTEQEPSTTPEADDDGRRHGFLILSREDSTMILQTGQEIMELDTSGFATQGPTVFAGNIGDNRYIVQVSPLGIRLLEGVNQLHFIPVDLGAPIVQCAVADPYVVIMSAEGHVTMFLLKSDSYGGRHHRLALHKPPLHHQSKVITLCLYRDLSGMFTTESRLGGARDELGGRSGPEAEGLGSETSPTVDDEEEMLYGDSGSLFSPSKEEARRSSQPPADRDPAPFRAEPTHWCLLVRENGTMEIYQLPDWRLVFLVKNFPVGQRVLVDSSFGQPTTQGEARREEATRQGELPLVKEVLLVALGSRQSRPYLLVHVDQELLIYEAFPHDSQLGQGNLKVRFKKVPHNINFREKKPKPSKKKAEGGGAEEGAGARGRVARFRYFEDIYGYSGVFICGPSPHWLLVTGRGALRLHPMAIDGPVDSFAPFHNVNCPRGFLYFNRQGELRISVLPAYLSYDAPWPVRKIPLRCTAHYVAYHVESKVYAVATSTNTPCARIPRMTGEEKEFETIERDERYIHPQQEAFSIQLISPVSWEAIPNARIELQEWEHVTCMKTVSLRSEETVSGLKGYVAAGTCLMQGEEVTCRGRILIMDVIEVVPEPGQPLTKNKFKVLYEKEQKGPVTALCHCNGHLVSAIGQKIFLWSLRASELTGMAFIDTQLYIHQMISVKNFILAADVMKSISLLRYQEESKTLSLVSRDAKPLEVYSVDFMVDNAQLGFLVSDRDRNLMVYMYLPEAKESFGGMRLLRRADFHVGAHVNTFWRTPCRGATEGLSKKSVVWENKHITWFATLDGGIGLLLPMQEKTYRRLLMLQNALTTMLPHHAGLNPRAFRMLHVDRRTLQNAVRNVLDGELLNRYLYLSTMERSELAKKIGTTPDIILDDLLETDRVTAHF
Chain of UniProt Q9NZN8 (Q9NZN8 whole entry, looked up): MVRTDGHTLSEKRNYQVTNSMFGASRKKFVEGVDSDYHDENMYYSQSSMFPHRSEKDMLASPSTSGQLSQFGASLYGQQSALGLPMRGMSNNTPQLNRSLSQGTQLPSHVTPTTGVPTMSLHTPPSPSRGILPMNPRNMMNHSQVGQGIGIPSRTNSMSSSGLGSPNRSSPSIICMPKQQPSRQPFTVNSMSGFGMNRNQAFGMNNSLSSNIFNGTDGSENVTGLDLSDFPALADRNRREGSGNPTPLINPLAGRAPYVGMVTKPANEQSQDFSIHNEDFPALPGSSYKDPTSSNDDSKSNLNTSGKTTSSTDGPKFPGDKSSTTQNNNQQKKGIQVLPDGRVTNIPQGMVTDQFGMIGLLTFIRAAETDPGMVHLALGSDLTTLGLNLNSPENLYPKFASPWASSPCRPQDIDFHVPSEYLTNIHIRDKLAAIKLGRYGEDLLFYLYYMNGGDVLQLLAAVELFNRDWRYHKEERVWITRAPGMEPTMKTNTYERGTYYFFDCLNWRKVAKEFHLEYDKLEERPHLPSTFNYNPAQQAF
Chain of UniProt Q12996 (Q12996 whole entry, looked up): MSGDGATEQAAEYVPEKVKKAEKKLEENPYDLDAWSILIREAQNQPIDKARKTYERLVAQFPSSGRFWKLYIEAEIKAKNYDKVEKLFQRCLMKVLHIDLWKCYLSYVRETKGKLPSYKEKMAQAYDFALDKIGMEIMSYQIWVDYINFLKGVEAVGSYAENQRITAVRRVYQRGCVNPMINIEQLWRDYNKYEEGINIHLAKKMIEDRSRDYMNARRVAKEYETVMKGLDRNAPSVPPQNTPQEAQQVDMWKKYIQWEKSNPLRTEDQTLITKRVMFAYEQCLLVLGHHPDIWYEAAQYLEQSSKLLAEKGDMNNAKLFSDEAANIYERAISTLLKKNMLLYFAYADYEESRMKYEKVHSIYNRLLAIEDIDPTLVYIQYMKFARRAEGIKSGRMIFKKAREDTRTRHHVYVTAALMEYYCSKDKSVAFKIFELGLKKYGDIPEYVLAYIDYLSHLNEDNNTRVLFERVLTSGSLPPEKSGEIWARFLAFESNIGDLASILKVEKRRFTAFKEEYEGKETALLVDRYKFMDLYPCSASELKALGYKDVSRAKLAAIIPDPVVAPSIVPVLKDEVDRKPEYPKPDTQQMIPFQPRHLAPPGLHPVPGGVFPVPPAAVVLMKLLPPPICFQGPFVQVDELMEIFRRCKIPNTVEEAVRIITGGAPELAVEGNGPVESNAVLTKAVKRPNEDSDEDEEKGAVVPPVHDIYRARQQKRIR
Chain of UniProt Q9Y646 (Q9Y646 whole entry, looked up): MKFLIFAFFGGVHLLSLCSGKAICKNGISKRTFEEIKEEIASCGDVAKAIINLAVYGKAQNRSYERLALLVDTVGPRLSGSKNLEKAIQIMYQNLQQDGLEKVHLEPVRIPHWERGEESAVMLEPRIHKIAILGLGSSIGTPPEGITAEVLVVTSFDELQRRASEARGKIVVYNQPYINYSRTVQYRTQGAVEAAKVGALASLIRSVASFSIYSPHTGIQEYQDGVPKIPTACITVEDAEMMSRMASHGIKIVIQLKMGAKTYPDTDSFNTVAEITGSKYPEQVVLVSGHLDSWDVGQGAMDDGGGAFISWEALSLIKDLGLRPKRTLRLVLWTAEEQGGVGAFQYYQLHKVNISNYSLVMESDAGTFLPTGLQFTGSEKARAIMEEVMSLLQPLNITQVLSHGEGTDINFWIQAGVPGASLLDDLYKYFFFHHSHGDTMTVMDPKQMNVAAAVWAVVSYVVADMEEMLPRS
Chain of UniProt P46108 (P46108 whole entry, looked up): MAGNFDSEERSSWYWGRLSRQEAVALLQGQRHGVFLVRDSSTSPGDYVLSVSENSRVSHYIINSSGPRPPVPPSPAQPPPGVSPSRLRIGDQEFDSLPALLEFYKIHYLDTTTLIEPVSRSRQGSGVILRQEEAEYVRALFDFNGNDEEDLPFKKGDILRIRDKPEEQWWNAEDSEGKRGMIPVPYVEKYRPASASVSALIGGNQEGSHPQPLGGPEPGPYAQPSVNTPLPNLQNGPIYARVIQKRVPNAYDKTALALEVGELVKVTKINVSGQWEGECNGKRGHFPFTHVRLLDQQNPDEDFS
Chain of UniProt P14854 (P14854 whole entry, looked up): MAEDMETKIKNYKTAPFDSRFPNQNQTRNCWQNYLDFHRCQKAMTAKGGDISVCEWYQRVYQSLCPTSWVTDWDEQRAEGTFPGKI
Chain of UniProt P41208 (P41208 whole entry, looked up): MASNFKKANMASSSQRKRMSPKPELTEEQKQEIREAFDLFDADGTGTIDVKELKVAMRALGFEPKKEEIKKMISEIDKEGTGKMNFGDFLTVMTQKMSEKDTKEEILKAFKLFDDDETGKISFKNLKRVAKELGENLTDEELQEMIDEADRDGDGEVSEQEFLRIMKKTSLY

Row | Target | log2 fold change
1 | CCZ1 (UniProt P86791) | 0.043
2 | CSTF2 (UniProt P33240) | 0.028
3 | COX6B1 (UniProt P14854) | -0.044
4 | CNDP2 (UniProt Q96KP4) | -0.067
5 | CPQ (UniProt Q9Y646) | 0.031
6 | CA1 (UniProt P00915) | -0.011
7 | CNN2 (UniProt Q99439) | -0.16
8 | CSNK2A2 (UniProt P19784) | -0.033
9 | CNOT2 (UniProt Q9NZN8) | -0.063
10 | CRK (UniProt P46108) | 0.026
11 | CETN2 (UniProt P41208) | 0.216
12 | CPSF1 (UniProt Q10570) | 0.026
13 | CSTF3 (UniProt Q12996) | 0.009

compound: FC(F)(F)c1ccc(/C=C/c2nc(COc3ccc(CCCCn4ccnn4)cc3)co2)cc1 [mubritinib]; test: as above
Summary of the method: as §1

Row | Target | log2 fold change
14 | CD151 (UniProt P48509) | -0.092
15 | CBX1 (UniProt P83916) | 0.066
16 | CHCHD2 (UniProt Q9Y6H1) | 0.04
17 | CCNK isoform 4 (UniProt O75909) | 0.006
18 | CBR1 (UniProt P16152) | -0.01
19 | CASP2 (UniProt P42575) | 0.006
20 | COCH (UniProt O43405) | -0.062
21 | CTBS (UniProt Q01459) | 0.025
22 | CDKN2AIP (UniProt Q9NXV6) | -0.011
23 | CBS (UniProt P35520) | 0.056
24 | COMT (UniProt P21964) | 0.06
25 | CCDC9 (UniProt Q9Y3X0) | -0.038
26 | CHD4 isoform 2 (UniProt Q14839) | -0.06
27 | COX5A (UniProt P20674) | 0.021
28 | CLCN3 (UniProt P51790) | 0.024
29 | C4A (UniProt P0C0L4) | -0.193
30 | CCAR2 isoform 2 (UniProt Q8N163) | 0.031
31 | COPS4 (UniProt Q9BT78) | 0.031

Row | Target | log2 fold change
32 | CDK16 isoform 2 (UniProt Q00536) | 0.035
33 | COPS3 (UniProt Q9UNS2) | 0.023
34 | C4orf33 (UniProt Q8N1A6) | 0.054
35 | COPS8 (UniProt Q99627) | 0.025
36 | CDK5RAP3 isoform 4 (UniProt Q96JB5) | 0.083
37 | CCZ1 (UniProt P86791) | 0.038
38 | CSTF2 (UniProt P33240) | -0.046
39 | COX6B1 (UniProt P14854) | 0.054
40 | CNDP2 (UniProt Q96KP4) | 0.101
41 | CPQ (UniProt Q9Y646) | 0.044
42 | CA1 (UniProt P00915) | 0.067
43 | CNN2 (UniProt Q99439) | 0.051
44 | CSNK2A2 (UniProt P19784) | -0.019
45 | CNOT2 (UniProt Q9NZN8) | 0.054
46 | CRK (UniProt P46108) | 0.075
47 | CETN2 (UniProt P41208) | 0.036
48 | CPSF1 (UniProt Q10570) | -0.007
49 | CSTF3 (UniProt Q12996) | 0.019
